Laboratory results as given in PubChem BioAssay (NCATS).
Inconclusive results are not listed. Where a call stands in place of a potency, no number is given. A number with no mark means an inactive call. Activity calls are given as the source filed them. The call rests on the fitted dose curve; in most records, active means well fitted inhibition curve with a large enough effect; inconclusive means small, poorly fitted or top-dose-only effect; inactive means flat fitted curve, though single readings scatter.

Assay: P-glycoprotein substrates identified in KB-8-5-11 adenocarcinoma cell line, qHTS therapeutic library screen (AID 1346987); further: nearly all actives have a fitted effect of over 65% in size
Details: KB-8-5-11 (P-gp overexpressing) viability, CellTiter-Glo, 72 h; series mostly up to 44.5 µM
Procedure, shortened: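 KB-8-5-11: colchicine-selected sub-line of KB-3-1 over-expressing P-gp; assay medium lacked colchicine. 72 h drug exposure at 37 degree C, CellTiter-Glo.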

Structure (SMILES)	Potency	outcome	activity change, negative = cytotoxicity
COC(=O)C[C@@H]1C(C(=O)O)=CO[C@@H](O[C@@H]2O[C@H](CO)[C@@H](O)[C@H](O)[C@H]2O)/C1=C\COC(=O)/C=C\c1ccccc1	inactive	–	–
CC(O)C(O)/C=C/C=C/C(=O)O[C@@H]1C=C2COC(=O)[C@]2(O)[C@@]2(C)CCCC(C)(C)C12 (some centres not stated)	inactive	–	–
CC(C)CC1(C(=O)OCc2ccc(O[C@@H]3O[C@H](CO)[C@@H](O)[C@H](O)[C@H]3O)cc2)CC(=O)OC(C(=O)O)CC(=O)OCC2OC(O1)C(OC(=O)/C=C/c1ccc(O)cc1)C(O)C2O (some centres not stated)	–	inactive [at 9.29 µM]	–
CC(C)c1nc(N(C)S(C)(=O)=O)nc(-c2ccc(F)cc2)c1/C=C/[C@@H](O)C[C@@H](O)CC(=O)O	inactive	–	–
COc1cc(CCc2ccccc2)c(C(=O)O)c2c1CC(C(C)(C)O)O2 (configuration not stated)	inactive	–	–
C[C@@H]1O[C@@H](O[C@@H]2[C@@H](O)[C@H](O[C@@H]3[C@@H](O)[C@@H](O)[C@H](O[C@H]4[C@H](OC(=O)[C@]56CCC(C)(C)C[C@H]5C5=CCC7[C@@]8(C)C[C@H](O)[C@H](O[C@@H]9O[C@@H](C)[C@H](O)[C@@H](O)[C@H]9O)[C@@](C)(CO)C8CC[C@@]7(C)[C@]5(C)C[C@H]6O)O[C@H](C)[C@H](O)[C@@H]4O)O[C@H]3C)OC[C@H]2O)[C@H](O)[C@H](O)[C@H]1O (some centres not stated)	–	–	4.66% [at 9.29 µM]
C=Cc1cc(O)cc2nc(-c3ccc(O)c(F)c3)oc12	inactive	–	–
COc1cc(C2Oc3c(OC)cc(/C=C/C(=O)OC[C@H]4O[C@@H](OC(C)(C)C(=O)O)[C@H](O)[C@@H](O)[C@@H]4O)cc3C2CO)ccc1O (some centres not stated)	inactive	–	–
CC(C)(O)/C=C1/C(=O)C(C)(C)C(=O)C(C)(C)C1(O)O[C@@H]1O[C@H](COC(=O)c2cc(O)c(O)c(O)c2)[C@@H](O)[C@H](O)[C@H]1O (some centres not stated)	inactive	–	–
CC1=C2C(=O)C=C(CO)[C@@H]2[C@H]2OC(=O)[C@H](C)[C@@H]2[C@@H](O)C1	inactive	–	–
COc1cc(/C=C/C(=O)OC2CC(OC(C)=O)C(OC(C)=O)C3C2CCC2C(=O)OC(c4ccoc4)CC23C)ccc1O[C@@H]1O[C@H](CO)[C@@H](O)[C@H](O)[C@H]1O (some centres not stated)	inactive	–	–
COc1cc(/C=C/C(=O)OC2CC3CCC2(C)C3(C)C)ccc1O (configuration not stated)	inactive	–	–
CCC(CCO[C@@H]1O[C@H](CO[C@H]2OC[C@](O)(CO)[C@H]2O)[C@@H](O)[C@H](O)[C@H]1O)C(C)(C)O (some centres not stated)	inactive	–	–
O=C(O)C[C@@H](NC(=O)c1cc(-c2ccc(-c3ccncc3)cc2)cs1)c1ccccc1	inactive	–	–
COC(C(=O)C(O)C(C)O)C1Cc2cc3cc(OC4CC(OC5CC(O)C(O)C(C)O5)C(O)C(C)O4)c(C)c(O)c3c(O)c2C(=O)C1OC1CC(OC2CC(OC3CC(C)(O)C(O)C(C)O3)C(O)C(C)O2)C(O)C(C)O1 (configuration not stated)	inactive	–	–
COCCN(C)Cc1ccc2nc3sc(C(=O)N(C)C4CCCCC4)cn3c2c1	inactive	–	–
CC1=CC(=O)CC(C)(CO[C@@H]2O[C@H](CO)[C@@H](O)[C@H](O)[C@H]2O)C1(O)/C=C/C(C)=C/C(=O)O (some centres not stated)	inactive	–	–
C=C1C(O[C@@H]2O[C@H](CO)[C@@H](O)[C@H](O)[C@@H]2O)CC2C(C)(C)C(O)CCC2(C)C1CC/C(C)=C\CO (some centres not stated)	inactive	–	–
CC(=O)O[C@@H]1C[C@@]23C[C@@]24CC[C@H](OC2OC[C@@H](O)[C@H](O)[C@H]2O)C(C)(C)[C@@H]4CC[C@H]3[C@]2(C)CC3OC4(C[C@@H](C)C3[C@@]12C)OCC1(C)OC14 (some centres not stated)	inactive	–	–
O=CCCCC=O	inactive	–	–
C=CCc1ccc(O[C@@H]2O[C@H](CO)[C@@H](O)[C@H](O)[C@H]2O)c(OC)c1	inactive	–	–
COc1cc([C@@H]2Oc3c(OC)cc(CCCO)cc3[C@@H]2CO[C@@H]2O[C@H](CO)[C@@H](O)[C@H](O)[C@H]2O)ccc1O	inactive	–	–
COC(=O)C1=CO[C@@H](O[C@@H]2O[C@H](COC(=O)/C=C/c3cc(OC)c(O)c(OC)c3)[C@@H](O)[C@H](O)[C@H]2O)[C@@H]2C(CO)=CC[C@H]12	inactive	–	–
C[C@@H]1O[C@@H](O[C@H]2[C@H](O[C@H]3[C@H](O[C@H]4CC[C@@]5(C)C(CC[C@]6(C)C5CC=C5[C@@H]7CC(C)(C(=O)O)C[C@@H](O)[C@]7(C)CC[C@]56C)[C@@]4(C)CO)O[C@H](C(=O)O)[C@@H](O)[C@@H]3O)O[C@H](CO)[C@H](O)[C@@H]2O)[C@H](O)[C@H](O)[C@H]1O (some centres not stated)	–	–	7.09% [at 9.29 µM]
CCOc1ccc(C(Nc2ccccn2)c2ccc3ccc(C)nc3c2O)cc1C (configuration not stated)	inactive	–	–
CC1(C)CC[C@]2(C(=O)O[C@@H]3O[C@H](CO)[C@@H](O)[C@H](O)[C@H]3O)CC[C@]3(C)C(=CCC4[C@@]5(C)C[C@@H](O)[C@H](O)[C@@](C)(CO)C5CC[C@]43C)C2C1 (some centres not stated)	inactive	–	–
Cc1cc(O)c(C(C)C)cc1O[C@@H]1O[C@H](CO)[C@@H](O)[C@H](O)[C@H]1O	inactive	–	–
